High-throughput results from PubChem.
A selection: hits, their analogues and other compounds. The true share with any hit is near 19%.
DT40 TDP1 no CPT: qHTS for Inhibitors of human tyrosyl-DNA phosphodiesterase 1 (TDP1): qHTS in cells in absence of CPT; DT40 Tdp1-/- hTDP1 cells, no CPT, ATP luminescence, 48 h; Potency, µM (series often up to 46.2 µM), hits mostly inhibitors; 15% of 420,000 active; further: nearly all actives have a fitted effect of over 55% in size
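Stably hTDP1-transfected Tdp1-null chicken DT40 cells were treated with library compounds minus camptothecin and grown for at least 48 hr at 37 °C, after which cellular ATP was quantified by luminescence.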
KB-V1 cytotox: qHTS assay for MDR1-selective chemotherapeutics: Primary screen using the drug-selected MDR subline cells KB-V1 | KB-V1 MDR cells viability, CellTiter-Glo, 72 h | Potency, µM (titrated, usually from 46.1 µM), usual class: cytotoxic | 3.4% of 400,000 active | AID 1347076, 2019; further: nearly all actives have a fitted effect of over 60% in size
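Drug-selected KB-V1 cells, grown in DMEM lacking phenol red with 10% FBS, receive compound titrations; after three days at 37 degrees C, surviving cell ATP is quantified by CellTiter-Glo luminescence and responses normalized and curve-fitted.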
HT1080-NT tox: qHTS for induction of synthetic lethality in tumor cells producing 2HG: qHTS for the HT-1080-NT fibrosarcoma cell line; HT-1080-NT fibrosarcoma viability, CellTiter-Glo ATP luminescence, 48 h; Potency, µM (series often up to 46.1 µM), usual class: cytotoxic; 1.6% of 360,000 active;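 further: NT is the 2HG producing partner of a matched IDH1 knockdown line; nearly all actives have a fitted effect of over 55% in size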
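750 cells/well, RPMI + 5% FBS; 2 h settle, compound pin-transfer, 48 h at 37 degrees C. CellTiter-Glo 10 min RT, luminescence. Normalized to DMSO and media-only wells.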
KB-3-1 cytotox: qHTS assay for MDR1-selective chemotherapeutics: Primary screen using the parental adenocarcinoma cell KB-3-1. 1.4% of 400,000 active. KB-3-1 viability, CellTiter-Glo ATP luminescence, 72 h. Potency, µM (series often up to 46.1 µM), actives largely listed as cytotoxic; further: nearly all actives have a fitted effect of over 60% in size
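Cytotoxicity in the drug-sensitive parental line KB-3-1 was scored as loss of CellTiter-Glo luminescence following 72 h incubation with compound. Values come from curve fitting of normalized concentration-response data.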
TDP1 cell CPT: qHTS for Inhibitors of human tyrosyl-DNA phosphodiesterase 1 (TDP1): qHTS in cells in presence of CPT; 12% of 420,000 active; Potency, µM (series often up to 46.2 µM), actives largely listed as inhibitors; chicken DT40 Tdp1-/-;hTDP1 cells + 20 nM CPT, ATP luminescence, 48 h; further: nearly all actives have a fitted effect of over 55% in size
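Chicken DT40 Tdp1-/- cells stably complemented with human TDP1 were seeded at 400 cells/well in medium containing 20 nM camptothecin, exposed to pin-transferred compounds, and grown at 37 °C for at least 48 hr. Viability was read as ATP luminescence.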
HT1080 IDH1KD tx: qHTS for induction of synthetic lethality in tumor cells producing 2HG: qHTS for the HT-1080-IDH1KD cell line. 2% of 360,000 active. HT-1080 IDH1 knockdown viability, ATP luminescence, 48 h. AID 686971, 2013. Potency, µM (top dose mostly 46.1 µM), usual class: cytotoxic
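Knockdown cells (IDH1KD HT-1080) received compounds 2 h after plating at 750 cells/well and were kept 48 h at 37 °C in 5% FBS RPMI. A CellTiter-Glo luminescence read gave % activity for curve fitting.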
Hits are given with their value; [ ] = another dose, or the depositor's remark. The call rests on the fitted dose curve; in most records, active means well fitted curve in the direction sought with a large enough effect; inconclusive means small, poorly fitted or top-dose-only effect, or another doubt; inactive means no such curve, though single readings can be large; an effect the other way counts as inactive or inconclusive.

`CC(=O)C1=C(O)[C@@H]2[C@@H]3c4c[nH]c5cccc(c45)C[C@@H]3C(C)(C)N2C1=O` gave DT40 TDP1 no CPT 4.2µM and TDP1 cell CPT 6.7µM.
For CC(=O)OC1CC2C(C)(C)C(O)C=C[C@@]2(C)C2CC[C@]3(C)C(=CC(=O)OC3c3ccoc3)[C@]12C (stereo partly specified) the results were DT40 TDP1 no CPT inactive and TDP1 cell CPT inactive.
For O=C(N/N=C/c1c(O)n(Cc2ccc(F)cc2)c(=O)[nH]c1=O)c1ccccc1O the results were DT40 TDP1 no CPT inconclusive, KB-V1 cytotox inactive, HT1080-NT tox inconclusive, KB-3-1 cytotox inactive, TDP1 cell CPT 13µM and HT1080 IDH1KD tx inconclusive.
CN1CCN(C(=O)COc2ccc(N(C)S(=O)(=O)c3ccc(F)cc3)cc2)CC1 was read as DT40 TDP1 no CPT inconclusive, KB-V1 cytotox inconclusive, HT1080-NT tox inactive, KB-3-1 cytotox inactive, TDP1 cell CPT inactive and HT1080 IDH1KD tx inactive.
COc1ccc(CNCC(=O)N2CCC3(CC2)OCCO3)cc1 was read as DT40 TDP1 no CPT inactive, KB-V1 cytotox inactive, HT1080-NT tox inactive, KB-3-1 cytotox inactive, TDP1 cell CPT inactive and HT1080 IDH1KD tx inactive.
O=[N+]([O-])c1nccn1CO[C@@H](CO)[C@H](O)CO was read as DT40 TDP1 no CPT inactive and TDP1 cell CPT inconclusive.
`Oc1ccccc1-[n+]1c(-c2ccccc2)cc(-c2ccccc2)c(O)c1-c1ccccc1` gave DT40 TDP1 no CPT inconclusive, KB-V1 cytotox inactive, HT1080-NT tox inactive, KB-3-1 cytotox inactive, TDP1 cell CPT inconclusive and HT1080 IDH1KD tx inactive.
`COc1cccc(NP(=O)(Oc2ccc(Cl)cc2)Oc2ccc(Cl)cc2)c1` gave DT40 TDP1 no CPT 23µM, KB-V1 cytotox 13µM, HT1080-NT tox inconclusive, KB-3-1 cytotox inconclusive, TDP1 cell CPT inconclusive and HT1080 IDH1KD tx inconclusive.
`CCC1(O)CCC2C3CCC4=CC(=O)CCC4C3CCC21CC` (stereo unspecified) gave DT40 TDP1 no CPT 21µM, KB-V1 cytotox inconclusive, HT1080-NT tox inactive, KB-3-1 cytotox inactive, TDP1 cell CPT 23µM and HT1080 IDH1KD tx inactive.
Screening c1ccc(CCN2CCCCC2)cc1 returned DT40 TDP1 no CPT inactive, KB-V1 cytotox inactive, KB-3-1 cytotox inactive and TDP1 cell CPT inactive.
`C=C1C2C[C@]3(C4CC5[C@@]6(C)CC[C@H](O)[C@@]5(C3CC2=O)C4[N+]([O-])(CC)C6)[C@@H]1O` (stereo partly specified) gave DT40 TDP1 no CPT inactive[9.04 µM] and TDP1 cell CPT inactive[9.04 µM].
CC(C)CN1CC2(CCN(C(=O)Oc3ccccc3)CC2)C1 was read as DT40 TDP1 no CPT inactive and TDP1 cell CPT inactive.
`CNCC/C=C/c1cccnc1` gave DT40 TDP1 no CPT inactive and TDP1 cell CPT inactive.
For COC(=O)[C@@H]1N=C(c2ccc(OC)cc2)O[C@]12C(=O)N(Cc1ccc(OC)cc1)c1ccccc12 the results were DT40 TDP1 no CPT inconclusive, KB-V1 cytotox 23µM, HT1080-NT tox inactive, KB-3-1 cytotox inconclusive, TDP1 cell CPT 18µM and HT1080 IDH1KD tx inconclusive.
For CCOc1cc(C2NCc3ccccc3-n3cccc32)ccc1OC (stereo unspecified) the results were DT40 TDP1 no CPT inactive, KB-V1 cytotox inactive, HT1080-NT tox inactive, KB-3-1 cytotox inactive, TDP1 cell CPT inactive and HT1080 IDH1KD tx inactive.
Screening O=C1NC(=O)N(c2ccccc2)C(=O)/C1=C/c1ccoc1 returned DT40 TDP1 no CPT inactive, KB-V1 cytotox inactive, HT1080-NT tox inactive, KB-3-1 cytotox inactive, TDP1 cell CPT inconclusive and HT1080 IDH1KD tx inactive.
NC(Cc1cc(O)c(O)cc1O)C(=O)O (stereo unspecified) was read as DT40 TDP1 no CPT 6.31µM, KB-V1 cytotox inactive, KB-3-1 cytotox inconclusive and TDP1 cell CPT 5.01µM.
`COc1ccccc1CCNC1C2CC3CC(C2)CC1C3` (stereo unspecified) gave DT40 TDP1 no CPT inconclusive, KB-V1 cytotox 14.6µM, HT1080-NT tox inactive, KB-3-1 cytotox inactive, TDP1 cell CPT inactive and HT1080 IDH1KD tx inactive.
For c1csc(CN2CC[C@@]3(CCCNC3)C2)n1 the results were DT40 TDP1 no CPT inactive and TDP1 cell CPT inactive.
Screening CCOC(=O)/C(C#N)=C1/C=C(C)NC(c2ccccc2O)=N1 returned DT40 TDP1 no CPT 20.6µM, KB-V1 cytotox inactive, HT1080-NT tox inconclusive, KB-3-1 cytotox inactive, TDP1 cell CPT 14.6µM and HT1080 IDH1KD tx inconclusive.
`Cc1cccc(OCCn2cccc2/C=C2/C(=O)NC(=O)N(Cc3ccco3)C2=O)c1` gave DT40 TDP1 no CPT inactive, KB-V1 cytotox inactive, HT1080-NT tox inactive, KB-3-1 cytotox inactive, TDP1 cell CPT inactive and HT1080 IDH1KD tx inactive.
Screening NC(=O)c1ccsc1NC(=O)COC(=O)Cc1ccccc1 returned DT40 TDP1 no CPT inconclusive, KB-V1 cytotox inactive, HT1080-NT tox inactive, KB-3-1 cytotox inactive, TDP1 cell CPT inactive and HT1080 IDH1KD tx inactive.
`CN(C)c1ncc(C2=C(Cl)C(=O)C(N3CCCC3)=C(Cl)C2=O)s1` gave DT40 TDP1 no CPT 1.2µM, KB-V1 cytotox inactive, HT1080-NT tox inconclusive, KB-3-1 cytotox inactive, TDP1 cell CPT 0.92µM and HT1080 IDH1KD tx 8.9µM.
COc1ccc(/C=C/C=C2C(=O)NC(=S)NC2=O)cc1 was read as DT40 TDP1 no CPT 3.3µM, KB-V1 cytotox inconclusive, HT1080-NT tox inactive, KB-3-1 cytotox inconclusive, TDP1 cell CPT 3.3µM and HT1080 IDH1KD tx inactive.
For O=C(CNC(=O)c1cccs1)NCC(=O)OCC(=O)c1ccc([N+](=O)[O-])cc1 the results were DT40 TDP1 no CPT inconclusive, KB-V1 cytotox inconclusive, HT1080-NT tox inactive, KB-3-1 cytotox inactive, TDP1 cell CPT 18µM and HT1080 IDH1KD tx inactive.
`Cc1c(C(=O)c2ccc3ccccc3c2)c2cccc3c2n1[C@H](CN1CCOCC1)CO3` gave DT40 TDP1 no CPT inconclusive and TDP1 cell CPT 12µM.
`CCCCN(C)C(=O)c1oc2ccc(S(=O)(=O)N3CCCCCC3)cc2c1C` gave DT40 TDP1 no CPT inconclusive, KB-V1 cytotox 2.59µM, HT1080-NT tox inconclusive, KB-3-1 cytotox inactive, TDP1 cell CPT 18.4µM and HT1080 IDH1KD tx inconclusive.
